Measurements from the supplement of paper PMC4100887.
Structures can show the parent of a compound that is named as a salt. ± gives the standard deviation of the averaged measurements.

Each molecule was assayed on IMR-90 (assay: relative cell viability (ATPlite) vs untreated control (fraction); higher = less toxic). Conditions: 1 µM; 72 h.

With `Cc1nc(-c2ccccc2)c(-c2ccncc2)o1` as the molecule, how does the relative cell viability read?
Its relative cell viability is 1.02 ± 0.093.

`CC(=O)O/N=C1/C(c2c(O)[nH]c3cc(Br)ccc23)=Nc2ccccc21` [GSK-3 Inhibitor X] was tested. Which relative cell viability did it give?
The relative cell viability was 0.903 ± 0.052.

For `COc1cc2ncnc(Nc3ccc(Cl)cc3Cl)c2cc1OC` [Ste11 MAPKKK Activation Inhibitor], which relative cell viability is on record?
The relative cell viability was 0.946 ± 0.13.

Which relative cell viability does the source give for `COc1cc2ncnc(Nc3ccc(Oc4ccccc4)cc3)c2cc1OC` [Src Kinase Inhibitor I] here?
The relative cell viability was 0.956 ± 0.063.

Which relative cell viability does the source give for `CCOC(=O)c1c(C)[nH]c(/C=C2\C(=O)Nc3ccccc32)c1C` [VEGF Receptor 2 Kinase Inhibitor I] here?
The relative cell viability was 0.961 ± 0.063.

`O=C(Nc1ccc(-c2cn[nH]c2)cc1)C1COc2ccccc2O1` (centres undefined) [Rho Kinase Inhibitor V] was tested. Which relative cell viability did it give?
Its relative cell viability is 1.09 ± 0.066.

`CCN(CC)C(=O)c1ccc(Nc2nc(OCC3CCCCC3)c3[nH]cnc3n2)cc1` [Cdk2 Inhibitor IV, NU6140] was tested. Which relative cell viability did it give?
The relative cell viability was 1.03 ± 0.076.

Which relative cell viability does the source give for `O=C(c1ccccc1)c1ccc(N2CCOCC2)cc1O` [DNA-PK Inhibitor V] here?
Its relative cell viability is 1.01 ± 0.094.

`O=C1NC(=O)C(c2c[nH]c3ccccc23)=C1c1c[nH]c2ccccc12` [Bisindolylmaleimide IV] was tested. Which relative cell viability did it give?
The relative cell viability was 0.826 ± 0.14.

How did the relative cell viability turn out when `CC(C)(C)c1ccc(S(=O)(=O)Nc2ccc(-n3ccnc3)cc2)cc1` [Stem-Cell Factor/c-Kit Inhibitor, ISCK03] was run?
The relative cell viability was 0.897 ± 0.068.

How did the relative cell viability turn out when `COc1ccc(COc2ccc(Cc3cnc(N)nc3N)cc2OC)cc1` [cFMS Receptor Tyrosine Kinase Inhibitor] was run?
Its relative cell viability is 1.05 ± 0.12.

How did the relative cell viability turn out when `O=C(Nc1cc(C(F)(F)F)cc(C(F)(F)F)c1)c1cc(Cl)ccc1O` [IKK-2 Inhibitor V] was run?
The relative cell viability was 0.878 ± 0.28.

With `COc1ccc(CNc2nc(N(CCO)CCO)nc3c2ncn3C(C)C)cc1` [Cdk2 Inhibitor III] as the molecule, how does the relative cell viability read?
Its relative cell viability is 0.927 ± 0.086.

For `O=C(Nc1cc(Cl)cc2c1[nH]c1cnccc12)c1cccnc1` [IKK Inhibitor X], which relative cell viability is on record?
Its relative cell viability is 0.946 ± 0.061.

`COc1cc2ncnc(Nc3ccc(O)c(Br)c3)c2cc1OC` [JAK3 Inhibitor II] was tested. Which relative cell viability did it give?
Its relative cell viability is 1.01 ± 0.09.

`Cc1cc(Nc2nc(-c3ccccc3)nc3ccccc23)n[nH]1` [GSK-3 Inhibitor XIII] was tested. Which relative cell viability did it give?
The relative cell viability was 1 ± 0.059.

Which relative cell viability does the source give for `c1cc(-c2cnn3cc(-c4ccc(OCCN5CCCCC5)cc4)cnc23)ccn1` [AMPK Inhibitor, Compound C] here?
The relative cell viability was 0.86 ± 0.092.

Which relative cell viability does the source give for `CN1C(=O)C(c2c[nH]c3ccccc23)=C(c2c[nH]c3ccccc23)C1=O` [Bisindolylmaleimide V] here?
Its relative cell viability is 0.936 ± 0.091.

For `c1ccc2c(-c3ccncc3)c[nH]c2c1` [Rho Kinase Inhibitor III, Rockout], which relative cell viability is on record?
Its relative cell viability is 0.814 ± 0.19.

`c1nc2c(NC3CCCCC3)nc(Nc3ccc(N4CCOCC4)cc3)nc2[nH]1` [Reversine] was tested. Which relative cell viability did it give?
The relative cell viability was 0.936 ± 0.08.

How did the relative cell viability turn out when `Nc1ccc(-c2cccc3c(=O)cc(N4CCOCC4)oc23)cc1` was run?
Its relative cell viability is 0.822 ± 0.13.

With `Nc1[nH]nc2nnc(-c3c(-c4ccccc4)nn4ccccc34)cc12` as the molecule, how does the relative cell viability read?
Its relative cell viability is 1.03 ± 0.046.

How did the relative cell viability turn out when `Oc1cccc(-c2nc(N3CCOCC3)c3oc4ncccc4c3n2)c1` was run?
The relative cell viability was 0.958 ± 0.099.

`O=C(Nc1cccc(Nc2nccc(Nc3cccc(C(F)(F)F)c3)n2)c1)C1CC1` [Aurora Kinase Inhibitor III] was tested. Which relative cell viability did it give?
The relative cell viability was 0.892 ± 0.074.

With `CCC(CO)Nc1nc(NCc2ccccc2)c2ncn(C(C)C)c2n1` [Roscovitine, (S)-Isomer] as the molecule, how does the relative cell viability read?
The relative cell viability was 1.04 ± 0.054.

Which relative cell viability does the source give for `COc1ccc(Cl)cc1NC(=O)Nc1cc(C)nc2ccccc12` [IGF-1R Inhibitor II] here?
Its relative cell viability is 1.04 ± 0.08.

How did the relative cell viability turn out when `O=c1c(O)c(-c2ccc(O)c(O)c2)oc2cc(O)c(O)c(O)c12` [Quercetagetin] was run?
The relative cell viability was 0.88 ± 0.16.

`COc1cc2ncnc(Nc3cccc(O)c3)c2cc1OC` [WHI-P180, Hydrochloride] was tested. Which relative cell viability did it give?
Its relative cell viability is 0.912 ± 0.092.

For `CC[C@H](CO)Nc1nc(NCc2ccccc2O)c2ncn(C(C)C)c2n1` [Olomoucine II], which relative cell viability is on record?
Its relative cell viability is 1.07 ± 0.073.

How did the relative cell viability turn out when `NC(=O)Nc1sc(-c2ccccc2)cc1C(N)=O` [IKK-2 Inhibitor VI] was run?
The relative cell viability was 0.942 ± 0.1.

How did the relative cell viability turn out when `O=C1Cc2c([nH]c3ccc([N+](=O)[O-])cc23)-c2ccccc2N1` [Alsterpaullone] was run?
Its relative cell viability is 0.946 ± 0.067.

Which relative cell viability does the source give for `CCOc1nc(NC(=O)Cc2cc(OC)ccc2OC)cc(N)c1C#N` [JNK Inhibitor VIII] here?
Its relative cell viability is 0.992 ± 0.081.

What follows are molecules tested on K562 in the same assay as above. Conditions: 1 µM; 72 h.

`Cc1nc(-c2ccccc2)c(-c2ccncc2)o1` was tested. Which relative cell viability did it give?
The relative cell viability was 0.835 ± 0.077.

For `CC(=O)O/N=C1/C(c2c(O)[nH]c3cc(Br)ccc23)=Nc2ccccc21` [GSK-3 Inhibitor X], which relative cell viability is on record?
The relative cell viability was 0.885 ± 0.08.

For `COc1cc2ncnc(Nc3ccc(Cl)cc3Cl)c2cc1OC` [Ste11 MAPKKK Activation Inhibitor], which relative cell viability is on record?
Its relative cell viability is 0.802 ± 0.084.

`COc1cc2ncnc(Nc3ccc(Oc4ccccc4)cc3)c2cc1OC` [Src Kinase Inhibitor I] was tested. Which relative cell viability did it give?
The relative cell viability was 0.839 ± 0.088.

`CCOC(=O)c1c(C)[nH]c(/C=C2\C(=O)Nc3ccccc32)c1C` [VEGF Receptor 2 Kinase Inhibitor I] was tested. Which relative cell viability did it give?
The relative cell viability was 0.996 ± 0.047.

How did the relative cell viability turn out when `O=C(Nc1ccc(-c2cn[nH]c2)cc1)C1COc2ccccc2O1` (centres undefined) [Rho Kinase Inhibitor V] was run?
Its relative cell viability is 0.824 ± 0.075.

How did the relative cell viability turn out when `CCN(CC)C(=O)c1ccc(Nc2nc(OCC3CCCCC3)c3[nH]cnc3n2)cc1` [Cdk2 Inhibitor IV, NU6140] was run?
Its relative cell viability is 0.775 ± 0.041.

`O=C(c1ccccc1)c1ccc(N2CCOCC2)cc1O` [DNA-PK Inhibitor V] was tested. Which relative cell viability did it give?
The relative cell viability was 0.878 ± 0.066.

How did the relative cell viability turn out when `O=C1NC(=O)C(c2c[nH]c3ccccc23)=C1c1c[nH]c2ccccc12` [Bisindolylmaleimide IV] was run?
The relative cell viability was 0.936 ± 0.053.

Which relative cell viability does the source give for `CC(C)(C)c1ccc(S(=O)(=O)Nc2ccc(-n3ccnc3)cc2)cc1` [Stem-Cell Factor/c-Kit Inhibitor, ISCK03] here?
The relative cell viability was 0.818 ± 0.096.

With `COc1ccc(COc2ccc(Cc3cnc(N)nc3N)cc2OC)cc1` [cFMS Receptor Tyrosine Kinase Inhibitor] as the molecule, how does the relative cell viability read?
The relative cell viability was 0.789 ± 0.061.

With `O=C(Nc1cc(C(F)(F)F)cc(C(F)(F)F)c1)c1cc(Cl)ccc1O` [IKK-2 Inhibitor V] as the molecule, how does the relative cell viability read?
The relative cell viability was 0.505 ± 0.03.

How did the relative cell viability turn out when `COc1ccc(CNc2nc(N(CCO)CCO)nc3c2ncn3C(C)C)cc1` [Cdk2 Inhibitor III] was run?
Its relative cell viability is 0.855 ± 0.061.

`O=C(Nc1cc(Cl)cc2c1[nH]c1cnccc12)c1cccnc1` [IKK Inhibitor X] was tested. Which relative cell viability did it give?
The relative cell viability was 0.896 ± 0.069.

`COc1cc2ncnc(Nc3ccc(O)c(Br)c3)c2cc1OC` [JAK3 Inhibitor II] was tested. Which relative cell viability did it give?
Its relative cell viability is 0.815 ± 0.037.

Which relative cell viability does the source give for `Cc1cc(Nc2nc(-c3ccccc3)nc3ccccc23)n[nH]1` [GSK-3 Inhibitor XIII] here?
Its relative cell viability is 0.937 ± 0.041.

Which relative cell viability does the source give for `c1cc(-c2cnn3cc(-c4ccc(OCCN5CCCCC5)cc4)cnc23)ccn1` [AMPK Inhibitor, Compound C] here?
Its relative cell viability is 0.883 ± 0.072.

Which relative cell viability does the source give for `CN1C(=O)C(c2c[nH]c3ccccc23)=C(c2c[nH]c3ccccc23)C1=O` [Bisindolylmaleimide V] here?
The relative cell viability was 0.88 ± 0.053.

For `c1ccc2c(-c3ccncc3)c[nH]c2c1` [Rho Kinase Inhibitor III, Rockout], which relative cell viability is on record?
The relative cell viability was 0.833 ± 0.097.

`c1nc2c(NC3CCCCC3)nc(Nc3ccc(N4CCOCC4)cc3)nc2[nH]1` [Reversine] was tested. Which relative cell viability did it give?
The relative cell viability was 0.578 ± 0.048.

For `Nc1ccc(-c2cccc3c(=O)cc(N4CCOCC4)oc23)cc1`, which relative cell viability is on record?
The relative cell viability was 0.79 ± 0.094.

`Nc1[nH]nc2nnc(-c3c(-c4ccccc4)nn4ccccc34)cc12` was tested. Which relative cell viability did it give?
Its relative cell viability is 0.915 ± 0.036.

`Oc1cccc(-c2nc(N3CCOCC3)c3oc4ncccc4c3n2)c1` was tested. Which relative cell viability did it give?
Its relative cell viability is 0.741 ± 0.015.

For `O=C(Nc1cccc(Nc2nccc(Nc3cccc(C(F)(F)F)c3)n2)c1)C1CC1` [Aurora Kinase Inhibitor III], which relative cell viability is on record?
Its relative cell viability is 0.892 ± 0.044.

How did the relative cell viability turn out when `CCC(CO)Nc1nc(NCc2ccccc2)c2ncn(C(C)C)c2n1` [Roscovitine, (S)-Isomer] was run?
Its relative cell viability is 0.912 ± 0.081.

How did the relative cell viability turn out when `COc1ccc(Cl)cc1NC(=O)Nc1cc(C)nc2ccccc12` [IGF-1R Inhibitor II] was run?
The relative cell viability was 0.933 ± 0.014.

Which relative cell viability does the source give for `O=c1c(O)c(-c2ccc(O)c(O)c2)oc2cc(O)c(O)c(O)c12` [Quercetagetin] here?
The relative cell viability was 0.799 ± 0.086.

With `COc1cc2ncnc(Nc3cccc(O)c3)c2cc1OC` [WHI-P180, Hydrochloride] as the molecule, how does the relative cell viability read?
Its relative cell viability is 0.747 ± 0.073.

With `CC[C@H](CO)Nc1nc(NCc2ccccc2O)c2ncn(C(C)C)c2n1` [Olomoucine II] as the molecule, how does the relative cell viability read?
The relative cell viability was 0.758 ± 0.02.

`NC(=O)Nc1sc(-c2ccccc2)cc1C(N)=O` [IKK-2 Inhibitor VI] was tested. Which relative cell viability did it give?
Its relative cell viability is 0.861 ± 0.097.

For `O=C1Cc2c([nH]c3ccc([N+](=O)[O-])cc23)-c2ccccc2N1` [Alsterpaullone], which relative cell viability is on record?
The relative cell viability was 0.906 ± 0.074.

Which relative cell viability does the source give for `CCOc1nc(NC(=O)Cc2cc(OC)ccc2OC)cc(N)c1C#N` [JNK Inhibitor VIII] here?
The relative cell viability was 0.983 ± 0.035.
